This note sets out measurements from PubChem BioAssay (NCATS).

Activity calls are given as the source filed them. A call without a number means that no potency is given here. Calls follow the shape of the dose curve; as a rule, active = well fitted curve in the direction sought with a large enough effect; inconclusive = small, poorly fitted or top-dose-only effect, or another doubt; inactive = no such curve, though single readings can be large; an effect the other way counts as inactive or inconclusive.

The first assay can be described thus: MultiTox-Fluor Cytotoxicity Assay - LYMP1-003 - Dead Cells (AID 961). Also: nearly all actives have a fitted effect of over 70% in size. Particulars: LYMP1-003 lymphoblastoid cells, dead-cell protease fluorescence; series mostly up to 92.2 µM. The gist of the method: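 Dead-cell protease release, detected as bis-AAF-R110 fluorescence at 485/520 nm, was measured in LYMP1-003 cells after 16 h compound treatment at 37 C. AC50 values came from Hill-modeled qHTS curves normalized to DMSO (0%) and 15 uM tetraoctylammonium bromide (100%).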
On to `CCC=O`, for which the Potency entry was “inactive”.

Regarding `CCCCCCCCCCCCOCC1CO1` (configuration not stated), the Potency result was “inactive”.

`Oc1cccc(Nc2ccccc2)c1`: the Potency entry is “inactive”.

Regarding `C=CC(=O)NC(C)C`, the Potency entry was “inactive”.

For the compound `O=[N+]([O-])c1cccc(Cl)c1`, the Potency entry was “inactive”.

With `CCC(C)(C)C(=O)O`, the Potency result was “inactive”.

Regarding `C/C(C=O)=C/c1ccccc1`, the Potency entry was “inactive”.

As to `CCOc1cccc(N)c1`, the Potency entry was “inactive”.

Turning to `Cc1ccc2oc(=O)ccc2c1`, the Potency entry was “inactive”.

As to `CC(=O)CCc1ccccc1`, the Potency result was “inactive”.

On to `Clc1ccccn1`, for which the Potency entry is “inactive”.

For the compound `Nc1cc([N+](=O)[O-])ccc1C(=O)O`, the Potency entry is “inactive”.

Take `ICCc1ccccc1`: the Potency entry was “inactive”.

A further assay can be described thus: MultiTox-Fluor Cytotoxicity Assay - LYMP1-003 - Live Cells (AID 962).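 Also: cells exposed to compound for 16 hours at 37 °C; cytotoxic hits lower the live-cell protease signal.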 The settings on record: LYMP1-003 lymphoblastoid cells, MultiTox-Fluor live-cell protease fluorescence; series mostly up to 92.2 µM. Put shortly: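 Readout: live-cell fluorescence (Ex/Em=405/510) from GF-AFC cleavage after 60 min MultiTox-Fluor reagent at room temperature. Lymphoblastoid LYMP1-003 cells, 16 hr compound treatment, 37 C. Concentration-response fitted to standard Hill equation for AC50.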
`CC/C(C)=N/O`: the Potency result was “inactive”.

For the compound `Nc1c(Cl)cc(Cl)cc1Cl`, the Potency entry is “inactive”.

On to `Nc1ccc(Cl)cc1[N+](=O)[O-]`, for which the Potency entry is “inactive”.

On to `OC/C(Br)=C(\Br)CO`, for which the Potency result was “inactive”.

For `CCC=O`, the Potency result was “inactive”.

With `CC(=O)OC(C)C`, the Potency result is “inactive”.

`C=CCn1c(=O)n(CC=C)c(=O)n(CC=C)c1=O`: the Potency result is “inactive”.

Turning to `CCCCCCCCCCCCOCC1CO1` (configuration not stated), the Potency entry was “inactive”.

Regarding `CCOC(=O)C(C)C(C)=O` (configuration not stated), the Potency entry is “inactive”.

With `Oc1cccc(Nc2ccccc2)c1`, the Potency entry is “inactive”.

Consider `C1CCC2OC2C1` (configuration not stated), for which the Potency result is “inactive”.

Consider `Nc1ccc([N+](=O)[O-])c(N)c1`, for which the Potency entry was “inactive”.

Consider `CSc1ccc(C=O)cc1`, for which the Potency entry is “inactive”.

As to `O=C(Cl)c1ccccc1[N+](=O)[O-]`, the Potency result was “inactive”.

Turning to `Nc1cccc([N+](=O)[O-])c1`, the Potency entry was “inactive”.

Regarding `CCOCCOCC`, the Potency entry was “inactive”.

Consider `C=CC(=O)NC(C)C`, for which the Potency entry is “inactive”.

`O=[N+]([O-])c1cccc(Cl)c1`: the Potency result was “inactive”.

With `CCC(C)(C)C(=O)O`, the Potency entry was “inactive”.

Regarding `C/C(C=O)=C/c1ccccc1`, the Potency result is “inactive”.

As for `CC(C)(O)C(=O)O`, the Potency result was “inactive”.

Turning to `CC(=O)OCCC(C)C`, the Potency result is “inactive”.

As for `CCC(C)(C)C`, the Potency result is “inactive”.

Consider `CC(C)CO`, for which the Potency entry was “inactive”.

Take `CCOc1cccc(N)c1`: the Potency result was “inactive”.

Take `O=C1OC(=O)c2cc([N+](=O)[O-])ccc21`: the Potency result was “inactive”.

Consider `COC(=O)CCCC(=O)OC`, for which the Potency result was “inactive”.

In the case of `NC=O`, the Potency entry was “inactive”.

Regarding `O=C(Cl)c1cccc([N+](=O)[O-])c1`, the Potency entry is “inactive”.

Take `Cc1ccc2oc(=O)ccc2c1`: the Potency result was “inactive”.

With `CC(=O)CCc1ccccc1`, the Potency entry is “inactive”.

With `C=CCCCCCCC=C`, the Potency result is “inactive”.

`O=C(O)CNC(=O)c1ccc(CO)o1`: the Potency entry is “inactive”.

Take `Clc1ccccn1`: the Potency entry is “inactive”.

Consider `Nc1cc([N+](=O)[O-])ccc1C(=O)O`, for which the Potency entry was “inactive”.

`Nc1cccc(O)c1`: the Potency result was “inactive”.

As to `CCOCCO`, the Potency entry is “inactive”.

As to `O=C(Cl)c1c(Cl)cccc1Cl`, the Potency result is “inactive”.

Take `ICCc1ccccc1`: the Potency result was “inactive”.
